According to PubChem BioAssay AID504848 (National Center for Advancing Translational Sciences (NCATS), 2011):
About 1,400 (61%) of roughly 2,300 compounds were called active. Another 29% or so got no clear call; they are omitted. The set was probably picked from earlier hits. The list shows a part of the results. Unmarked numbers belong to inactive results. Calls come from the whole dose curve; as a rule, active = well fitted inhibition curve with a large enough effect; inconclusive = small, poorly fitted or top-dose-only effect, or effect the other way; inactive = no such curve, though single readings can be large or run the other way.

experiment: Confirmation screen for delayed death inhibitors of the malarial parasite plastid, 96 hour incubation; note: nearly all actives have a fitted effect of over 60% in size; conditions: P. falciparum luciferase growth in erythrocytes; series mostly up to 28.7 µM; activity change, negative = inhibition: at the top concentration
How it was run: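 Erythrocytes infected with luciferase-expressing P. falciparum (2% hematocrit, 0.1% parasitemia final) in RPMI 1640 with 0.5% Albumax, exposed to compounds 96 h at 37 C, 5% CO2. Growth inhibition read as decreased luciferase luminescence.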
% is set by controls: 0 for no effect and ±100 for the full control effect; potency is the fitted concentration of half-maximal effect.

For `COc1ccccc1NS(=O)(=O)c1ccc(NN=C2CCCC2)c([N+](=O)[O-])c1`, which Potency is on record?
Its Potency is 11.2 µM (active).

Which “activity change, negative = inhibition” value does the source give for `Cc1cccc(CS(=O)(=O)c2ncc(Cl)c(C(=O)Nc3c(C)cccc3C)n2)c1` here?
The value was -31.5%.

With `COc1ccccc1/C=C/C(=O)c1ccccc1` as the compound, how does the Potency read?
The Potency was 14.1 µM (active).

Which Potency does the source give for `CCc1ccc(N/C(SCc2cccc(F)c2)=C(/C#N)C(=O)NCc2ccco2)cc1` here?
The Potency was 7.94 µM (active).

With `COc1cc(/C=C2\COC/C(=C\c3cc(OC)c(OC)c(OC)c3)C2=O)cc(OC)c1OC` as the compound, how does the Potency read?
The Potency was 2.51 µM (active).

For `Brc1cccc(OCCCCN2CCCCC2)c1`, which Potency is on record?
The Potency was 12.6 µM (active).

Which Potency does the source give for `COc1ccc(C2CC(c3cccs3)=NN2C(=O)CSc2nnc(N)s2)cc1OC` (stereo unspecified) here?
Its Potency is 11.2 µM (active).

Which Potency does the source give for `C=C1c2c(Cl)ccc(O)c2C(O)=C2C(=O)[C@]3(O)C(O)=C(C(N)=O)C(=O)[C@@H](N(C)C)[C@@H]3[C@@H](O)C12` (stereo partly specified) here?
The Potency was 2 µM (active).

For `C#CC[N+]1(CC#Cc2ccc(C#CC[N+]3(CC#C)CCOCC3)cc2)CCOCC1`, which Potency is on record?
Its Potency is 5.62 µM (active).

For `OC1(c2cccs2)CN(c2ccc(Br)cc2)C2=[N+]1CCCS2` (stereo unspecified), which Potency is on record?
Its Potency is 8.91 µM (active).

Which Potency does the source give for `O=C(CSc1nc2ccccc2c(=O)n1Cc1ccc(C(=O)NC2CC2)cc1)NCc1ccco1` here?
Its Potency is 7.08 µM (active).

With `CC1=NCCN1CCNC(=O)Nc1ccc(F)cc1` as the compound, how does the “activity change, negative = inhibition” value read?
The value was -7.96%.

Which Potency does the source give for `Cc1ccc(OCCSCc2nnc(NC(=O)Nc3cccc(Cl)c3)s2)cc1` here?
Its Potency is 2 µM (active).

With `CC(=O)Nc1ccc(OCc2cccc3ccccc23)cc1` as the compound, how does the Potency read?
Its Potency is 7.94 µM (active).

Which Potency does the source give for `COc1ccc(NC(=O)[C@H](Cc2c[nH]c3ccccc23)NC(=O)[C@@H]2Cc3ccccc3CN2)cc1` here?
Its Potency is 6.31 µM (active).

With `O=C(c1ccc2c(=O)n3c(nc2c1)CCCCC3)N1CCN(c2ccc([N+](=O)[O-])cc2)CC1` as the compound, how does the Potency read?
The Potency was 6.31 µM (active).

Which “activity change, negative = inhibition” value does the source give for `COCCNCC(=O)NC12CC3CC(CC(C3)C1)C2` here?
Its value is -4.43%.

For `COCCCNC(=O)c1cc2cc3cc(OC)ccc3nc2o1`, which Potency is on record?
The Potency was 2.24 µM (active).

For `CCCCN1/C(=C/c2cccc[n+]2C)Sc2cc(NC(C)=O)ccc21`, which Potency is on record?
Its Potency is 1.58 µM (active).

Which Potency does the source give for `O=C(O)CCCCCNc1nc(-c2ccccc2)nc2ccccc12` here?
The Potency was 10 µM (active).

With `Nc1ccc[n+](CC(=O)c2ccccc2)c1` as the compound, how does the Potency read?
Its Potency is 12.6 µM (active).

With `COc1cccc([C@@H]2Oc3ccc(OC)cc3C(=O)[C@H]2O)c1` as the compound, how does the Potency read?
Its Potency is 7.08 µM (active).

For `COc1ccc2nc3cc(Cl)ccc3c(Nc3cc(C(C)C)c(O)cc3C)c2c1`, which Potency is on record?
The Potency was 0.0251 µM (active).

For `Cc1occc1C(=O)NC1CCCN(Cc2ccc(CC(C)C)cc2)C1` (stereo unspecified), which Potency is on record?
Its Potency is 12.6 µM (active).

For `O=C(NC1CCCCC1)N1CCN(c2ccc([N+](=O)[O-])cc2)CC1`, which Potency is on record?
The Potency was 12.6 µM (active).

Which “activity change, negative = inhibition” value does the source give for `Cc1cccc(C2Nc3ccccc3C(=O)N2c2ccccc2)n1` (stereo unspecified) here?
The value was -14.4%.

With `Cc1ccc(C2(C)NC(=O)N(CC(=O)N3CCN(S(=O)(=O)c4cccc(F)c4)CC3)C2=O)cc1` (stereo unspecified) as the compound, how does the Potency read?
The Potency was 7.08 µM (active).

For `Nc1nonc1-n1nnc(C(=O)N/N=C/c2ccc(Cl)cc2)c1-c1ccc2c(c1)OCO2`, which Potency is on record?
The Potency was 0.0316 µM (active).

For `O=C(c1ccco1)N1CCN(C2c3ccccc3-c3ccccc32)CC1`, which Potency is on record?
Its Potency is 12.6 µM (active).

Which Potency does the source give for `CCOC(=O)C(C(=O)OCC)C(Nc1cccc(Br)c1)c1ccccc1` (stereo unspecified) here?
The Potency was 10 µM (active).

With `CS(=O)(=O)N1CCN(c2ccc(NC(=O)c3ccc([N+](=O)[O-])o3)cc2)CC1` as the compound, how does the Potency read?
The Potency was 7.08 µM (active).

With `COc1ccc(C(=O)/C(=C\c2ccco2)N2C=CC=CC2=C(C#N)C#N)cc1` as the compound, how does the Potency read?
The Potency was 15.8 µM (active).

Which Potency does the source give for `COC(=O)c1ccc(Sc2nnnn2-c2ccccc2)c([N+](=O)[O-])c1` here?
The Potency was 12.6 µM (active).

Which Potency does the source give for `Cc1cc(OCC(=O)N[C@@H](CSCc2ccccc2)C(=O)O)c2c(C)c(C)c(=O)oc2c1` here?
Its Potency is 14.1 µM (active).

Which Potency does the source give for `O=C(Nc1ccc(N2CCCCC2)c(Cl)c1)c1cccnc1` here?
The Potency was 12.6 µM (active).

Which “activity change, negative = inhibition” value does the source give for `O=C(Nc1ccc2[nH]ncc2c1)c1ccc(F)cc1` here?
Its value is -10%.

Which Potency does the source give for `CCOCCCNC(=S)N1CCN(c2nc(-c3ccccc3)cs2)CC1` here?
Its Potency is 12.6 µM (active).

With `COc1ccc(C(=O)CSc2nnc(C3CCCCC3)n2N)c(OC)c1` as the compound, how does the Potency read?
Its Potency is 3.16 µM (active).

Which Potency does the source give for `COc1cccc(NC(=O)CN2C(=O)NC3(CCCc4ccccc43)C2=O)c1` (stereo unspecified) here?
The Potency was 3.98 µM (active).

With `COc1ccc(-c2cc(C(=O)Nc3cc(C)n(Cc4ccc(Cl)cc4)n3)no2)cc1OC` as the compound, how does the Potency read?
The Potency was 0.316 µM (active).

For `CCC(C)NC(=O)c1cc(Cl)c(NC(=O)C2=C(C)OCCS2)cc1OC` (stereo unspecified), which Potency is on record?
Its Potency is 10 µM (active).

For `CC(Oc1ccc(Br)cc1)C(=O)N1CCN(c2ccccn2)CC1` (stereo unspecified), which Potency is on record?
The Potency was 12.6 µM (active).

Which “activity change, negative = inhibition” value does the source give for `O=S(=O)(NCC(O)c1ccccc1)c1cc(Cl)sc1Cl` (stereo unspecified) here?
The value was 14.6%.

Which Potency does the source give for `COc1ccccc1CCC(=O)N1CCN(S(=O)(=O)c2cc(C(F)(F)F)ccc2Cl)CC1` here?
The Potency was 11.2 µM (active).

For `CC1CN(C(=O)N2c3ccccc3Sc3ccccc32)CC(C)O1` (stereo unspecified), which Potency is on record?
Its Potency is 10 µM (active).

Which Potency does the source give for `Cc1cccc(CCNC(=O)CNS(=O)(=O)c2ccc3nc(C)sc3c2)c1` here?
The Potency was 1.58 µM (active).

For `O=C(COc1ccccc1Cl)NC(=S)N1CCc2ccccc21`, which Potency is on record?
The Potency was 14.1 µM (active).

Which Potency does the source give for `N#C/C(=C\c1ccccn1)c1ccccn1` here?
Its Potency is 11.2 µM (active).

With `Cn1nccc1C(=O)N1CCc2c([nH]c3ccccc23)C1c1ccc(F)cc1` (stereo unspecified) as the compound, how does the Potency read?
The Potency was 6.31 µM (active).

For `COc1ccc(N2C(=O)C3C(C2=O)C(C(=O)c2ccc(Cl)cc2)N2CCCC32)cc1` (stereo unspecified), which “activity change, negative = inhibition” value is on record?
The value was -33.2%.

For `COc1ccc(C(=O)Nc2c(N)nc(SCC(=O)Nc3ccc(NC(C)=O)cc3)[nH]c2=O)cc1OC`, which Potency is on record?
Its Potency is 12.6 µM (active).

Which Potency does the source give for `CC1CCN(CCCNS(=O)(=O)c2cc(Br)cc3c2N(C(=O)C2CC2)CC3)CC1` here?
Its Potency is 12.6 µM (active).

With `O[C@@H](c1cc(C(F)(F)F)nc2c(C(F)(F)F)cccc12)[C@H]1CCCCN1` as the compound, how does the Potency read?
Its Potency is 0.178 µM (active).

For `COc1ccc(NC(=O)N2CCCc3cc(C)ccc32)c(OC)c1`, which Potency is on record?
Its Potency is 12.6 µM (active).

For `CN(CCCN1CCOCC1)C(=O)c1ccc2nc(Cc3cccc(Cl)c3)oc2c1`, which Potency is on record?
Its Potency is 11.2 µM (active).

With `CC[C@H]1OC(=O)[C@H](C)[C@@H](O[C@H]2C[C@@](C)(OC)[C@@H](O)[C@H](C)O2)[C@H](C)[C@@H](O[C@@H]2O[C@H](C)C[C@H](N(C)C)[C@H]2O)[C@](C)(O)C[C@@H](C)CN(C)[C@H](C)[C@@H](O)[C@]1(C)O` as the compound, how does the Potency read?
Its Potency is 0.631 µM (active).

With `COc1cc(/C=C2/CCC/C(=C\c3cc(O)c(OC)c(Cl)c3)C2=O)cc(Cl)c1O` as the compound, how does the Potency read?
Its Potency is 7.08 µM (active).

For `CC(C)(C)c1cc(NC(=O)CCl)n(-c2ccccc2)n1`, which Potency is on record?
Its Potency is 8.91 µM (active).

For `Cc1c(Cc2ccccc2)c(=O)oc2cc(OC(C)C(=O)NCC3CCC(C(=O)O)CC3)c(Cl)cc12` (stereo unspecified), which Potency is on record?
The Potency was 10 µM (active).

With `O=C(Nc1ccccc1[N+](=O)[O-])c1cc(S(=O)(=O)N2CCOCC2)cs1` as the compound, how does the Potency read?
The Potency was 14.1 µM (active).

Which Potency does the source give for `CC1CCCCC1NC(=O)/C(C#N)=C/C=C/c1ccccc1[N+](=O)[O-]` (stereo unspecified) here?
The Potency was 4.47 µM (active).

For `Fc1ccc(CSc2nncn2NCc2ccc3c(c2)OCO3)cc1`, which “activity change, negative = inhibition” value is on record?
The value was -15.7%.

For `COc1ccccc1-n1nnnc1S(=O)(=O)Cc1ccc(Cl)cc1`, which Potency is on record?
Its Potency is 7.08 µM (active).

With `C#CCOCCOCCOCCNc1nc(N2CCN(C(=O)Cn3cc(CCCCN)nn3)CC2)nc(N2CCN(C(=O)[C@H](C)n3cc(CCCN=C(N)N)nn3)CC2)n1` as the compound, how does the Potency read?
Its Potency is 1 µM (active).

Which Potency does the source give for `Cc1ccc(S(=O)(=O)Nc2ccc(C(=O)Nc3ccncc3)cc2)cc1` here?
The Potency was 12.6 µM (active).

For `COc1ccc(C)cc1S(=O)(=O)N1CCN(S(=O)(=O)c2cc(C(=O)O)ccc2C)CC1`, which Potency is on record?
The Potency was 8.91 µM (active).
